# Screening data: PubChem BioAssay, National Center for Advancing Translational Sciences (NCATS)
# Shown are actives, neighbours in structure and some others; about 1.7% of the full set was active somewhere.
# ALOX12 inh = blocks human arachidonate 12S-lipoxygenase | 580,000 tested, 1.1% active | purified 12hLO, xylenol orange hydroperoxide absorbance | Potency, µM (highest dose often 108 µM), inactives show top-dose activity change, negative = inhibition, actives largely listed as inhibitors | P18054; note: % is set by controls: 0 for no effect and ±100 for the full control effect
#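 Purified human 12hLO (150 nM final) in 25 mM Hepes, 0.01% Triton X-100, pH 7.0 was preincubated 15 min at room temperature with compound. Then 40 uM arachidonic acid was added, 30 min. Hydroperoxide was read by Fe-XO absorbance ratio 573/405 nm.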
# rTrxR1 inhibitor = rat TrxR1 inhibition; recombinant rTrxR1, NADPH fluorescence consumption, selenite substrate; Potency, µM (titrated, usually from 114 µM), inactives show at the top dose activity change, negative = inhibition, actives largely listed as inhibitors; 390,000 tested, 1% active; AID 588453; note: % is set by controls: 0 for no effect and ±100 for the full control effect; nearly all actives have a fitted effect of over 65% in size
#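 Rat TrxR1 (90 nM in the dispensed reagent) was pre-reduced with 400 uM NADPH for 5 min at room temperature, then incubated with compound for 15 min. After 400 uM selenite was added, NADPH fluorescence (Ex 340/Em 450 nm) was followed for 8 min.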
# Glioma ERSR ind = inducers of ER stress response in human glioma cells. U87-MG GRP78 promoter luciferase reporter, 16 h. Potency, µM, for inactives: at the highest dose activation, hits mostly activators. 420,000 tested, 0.02% active. AID 602332; note: series mostly up to about 76 µM; % of control where 0% means no effect; nearly all actives have a fitted effect of over 35% in size
#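 ERSR induction read as luciferase luminescence (Bright-Glo, 10 min at room temperature) in stably transfected human U87-MG glioma cells exposed to compounds for 16 h, using GRP78 as sensor.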
# mIDH1 inhibitor = human IDH1 R132H inhibition. O75874. IDH1-R132H enzyme, NADPH consumption, diaphorase/resazurin fluorescence. Potency, µM (highest dose often 76.6 µM), for inactives: top-dose activity change, negative = inhibition, usual class: inhibitors. 390,000 tested, 0.093% active; note: % is set by controls: 0 for no effect and ±100 for the full control effect; nearly all actives have a fitted effect of over 65% in size
# Target sequence (O75874 whole entry R132H, stated change not applied): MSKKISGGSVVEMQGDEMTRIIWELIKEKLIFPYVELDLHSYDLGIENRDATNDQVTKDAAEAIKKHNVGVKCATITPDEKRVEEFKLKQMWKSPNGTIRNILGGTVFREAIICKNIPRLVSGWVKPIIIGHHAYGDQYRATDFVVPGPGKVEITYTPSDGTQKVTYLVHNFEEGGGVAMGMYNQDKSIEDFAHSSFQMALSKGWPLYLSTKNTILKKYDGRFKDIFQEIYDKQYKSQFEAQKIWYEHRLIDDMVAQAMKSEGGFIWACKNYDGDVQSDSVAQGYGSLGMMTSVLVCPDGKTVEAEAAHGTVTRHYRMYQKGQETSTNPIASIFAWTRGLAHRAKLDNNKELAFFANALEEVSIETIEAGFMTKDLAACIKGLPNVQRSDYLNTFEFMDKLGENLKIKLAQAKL
#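 IDH1-R132H (0.5 ug/mL dispensed) in pH 7.5 Tris buffer was preincubated 30 min with compound, then given a substrate mix of 0.016 mM NADPH and 2 mM alpha-KG for 80 min at room temperature; remaining NADPH was read by diaphorase/resazurin fluorescence.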
# Apoferritin bind = candidate novel general anesthetic via apoferritin binding; Potency, µM (titrated, usually from 77.5 µM), inactives show at the highest dose activity change, negative = displacement, usual class: inhibitors; 350,000 tested, 0.074% active; AID 485281; P02791; apoferritin/1-aminoanthracene competitive binding, fluorescence; note: % is set by controls: 0 for no effect and ±100 for the full control effect; nearly all actives have a fitted effect of over 20% in size
# Target sequence (P02791 2-175 limits assumed): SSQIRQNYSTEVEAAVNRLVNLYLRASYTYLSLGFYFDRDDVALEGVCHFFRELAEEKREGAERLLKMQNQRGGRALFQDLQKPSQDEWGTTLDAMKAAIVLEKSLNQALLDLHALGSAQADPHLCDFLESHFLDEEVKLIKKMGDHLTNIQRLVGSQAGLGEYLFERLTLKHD
#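 Horse-spleen apoferritin (10 uM) in 50% saturated 1-aminoanthracene in PBS was incubated 10 min at room temperature with compound. Fluorescence (ex 380, em 535 nm) was normalized to free and bound 1-AMA, with concentration-response fitted by a four-parameter Hill equation.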
# TrxR1 substrate = rat thioredoxin reductase 1 substrate activity. 390,000 tested, 0.01% active. Potency, µM (top dose mostly 114 µM), inactives show at the top dose activity change, negative = substrate turnover. AID 588456. purified TrxR1 substrate turnover, NADPH consumption readout. O89049; note: % is set by controls: 0 for no effect and ±100 for the full control effect; nearly all actives have a fitted effect of over 50% in size
#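 Rat TrxR1, dispensed at 90 nM, was prereduced with 400 uM NADPH (final) for 5 min at ~22 deg C, then incubated with compound 15 min before 400 uM selenite. A first-read NADPH fluorescence drop versus no-compound background flagged substrates.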
# * hit, by the source's call; ? = inconclusive; . = not tested or not shown; [ ] = remark or other dose. Calls come from the whole dose curve; as a rule, active = well fitted curve in the direction sought with a large enough effect; inconclusive = small, poorly fitted or top-dose-only effect, or another doubt; inactive = no such curve, though single readings can be large; an effect the other way counts as inactive or inconclusive. Potency is the fitted concentration of half-maximal effect.
SMILES,ALOX12 inh,rTrxR1 inhibitor,Glioma ERSR ind,mIDH1 inhibitor,Apoferritin bind,TrxR1 substrate
COc1ccc(C2C(C(=O)c3ccco3)=C(O)C(=O)N2CC2CCCO2)cc1OC (centres undefined),?,-1%,-4%,0%,-6%,-11%
O=C(CCOc1ccccc1)N(Cc1cccnc1)c1nc2c(F)cc(F)cc2s1,-14%,?,-4%,-1%,25%,4%[57.1 µM]
CCc1c(C)sc(NC(=O)c2sc3ccccc3c2Cl)c1C#N,-2%,.,.,.,.,.
CCN(C(=S)Nc1ccc(Oc2ccccc2)cc1)c1ccccc1,50µM*,-17%,-4%,0%,3%,-7%
O=C1CN(/N=C\c2ccc([N+](=O)[O-])o2)C(=O)N1,.,.,-4%,.,1%[29.3 µM],.
CCOC(=O)C1=C(CN(CCOC)Cc2ccco2)NC(=O)NC1c1ccc(C)cc1 (centres undefined),-18%,.,.,.,.,.
Cc1ccc(S(=O)(=O)Nc2nc3ccccc3nc2NCc2ccco2)cc1,-1%,8.9µM*,2%,2%,-9%,18%
CCc1ccc2oc(=O)cc(-c3oc4ccccc4c3N)c2c1,21%,.,.,.,.,.
Oc1c(Cl)cc(Cl)c2c1NCCC2,?,2.2µM*,-4%,18%,2%,-7%
COc1ccc(CN2CCN(C(=O)c3cccc4ccccc34)CC2)cc1OC,37%,22%,-4%,2%,-7%,6%[11.4 µM]
NS(=O)(=O)c1ccc(-c2ccc(/C=C3\NC(=S)NC3=O)o2)cc1,?,13µM*,-6%,?,-21%,3%[57.1 µM]
Cc1ccc2cc(C3CC(c4ccco4)=NN3S(C)(=O)=O)c(Cl)nc2c1 (centres undefined),?,79µM*,0%,-4%,1%,-4%
CC(=O)N1CCN(c2ncccc2CNC(=O)C2COc3ccccc3C2)CC1 (centres undefined),2%,.,.,.,.,.
C[C@@H](NC(=O)C1CC1)c1c(-c2ccc(F)cc2)noc1C(=O)O,50µM*,.,.,.,.,.
COCC1CN(C)CC12CCN(C(=O)c1cc(C)nn1C)CC2 (centres undefined),85%,.,.,.,.,.
CCOC(=O)c1cc2cc(C(=O)O)ccc2[nH]1,16µM*,.,.,.,.,.
Cc1nnc2n1CCC(NC(=O)CCc1nc3ccccc3s1)CC2 (centres undefined),30%,.,.,.,.,.
CC1=NOC(=O)/C1=C\c1ccc(-c2ccccc2Br)o1,5.6µM*,?,-15%,?,?,0%
NC(=O)c1cc(NC(=O)c2cc(Br)c(Br)s2)cc(C(N)=O)c1,-13%,12%[57.1 µM],3%,6%,-4%,6%[57.1 µM]
COc1ccc(OC)c2sc(N(CCCN(C)C)C(=O)CCS(=O)(=O)c3ccccc3)nc12,-9%,2.8µM*,-14%,-3%,.,-2%
S=C1SCN(Cc2ccccc2)CN1Cc1ccccc1,7%,17%,-3%,0%,8%,6%
O=C1COc2ccc(OCc3ccccc3)nc2CN1CCOc1ccccc1,11µM*,.,.,.,.,.
CC(=O)Nc1cccc(C(=O)NC2CCCN(c3cc(-c4ccccc4)[nH]n3)C2)c1 (centres undefined),10%,.,.,.,.,.
O=C(NC(=S)NCc1ccco1)c1ccc(Br)cc1,16µM*,11%[57.1 µM],-4%,1%,?,6%[57.1 µM]
O=C(C1=C(O)C(=O)N(CC2CCCO2)C1c1cccnc1)c1ccco1 (centres undefined),?,-25%,-2%,12%,-17%,-8%
SMILES,ALOX12 inh,rTrxR1 inhibitor,Glioma ERSR ind,mIDH1 inhibitor,Apoferritin bind,TrxR1 substrate
COc1ccc(C(=O)COc2ccc(F)cc2)c(O)c1,9%,20%,2%,0%,-3%,3%
CC(/C=C1\SC(=S)N(NS(=O)(=O)c2ccccc2)C1=O)=C\c1ccccc1,?,-10%,2%,1%,4%,-9%
Cc1ccc(S(=O)(=O)Nc2cc(Cl)c(O)c3ncccc23)cc1,4.5µM*,?,-8%,22%,-21%,-8%[57.1 µM]
CCn1cc(CN2CCCC(c3nc(-c4cnccn4)no3)CCNC(=O)CC2)c(C)n1 (centres undefined),135%,.,.,.,.,.
Cc1ccc(N=C2NN=C(c3cc(C)n(CC4CCCO4)c3C)CS2)cc1C (centres undefined),35µM*,.,.,.,.,.
CC1C(c2ccccc2)=[N+]([O-])C(C)(c2ccc(Cl)cc2)N1O (centres undefined),-9%,.,.,.,.,.
Clc1ccc(-c2ccc(-c3nn4c(-c5ccco5)nnc4s3)o2)cc1,?,?,-2%,-1%,.,6%
Cc1ccc(S(=O)(=O)Nc2ccc(S(=O)(=O)Nc3cc(C)nc(C)n3)cc2)cc1,-22%,8%,-2%,5%,0%,1%
COc1ccc(Cl)c2sc(N(CCN(C)C)C(=O)CCS(=O)(=O)c3ccc(C)cc3)nc12,16µM*,?,-3%,-4%,.,0%[57.1 µM]
COc1ccc2ccc(OCc3nc(C(=O)N4CCCC(C(N)=O)C4)co3)cc2c1 (centres undefined),39%,.,.,.,.,.
CCOC(=O)N1CCN(CCC(=O)c2ccc(OC)cc2)CC1,-7%,3.5µM*,-13%,-2%,0%,5%
O=C(Nc1cccc(C(F)(F)F)c1)c1cc(-c2ccc[nH]2)n[nH]1,16µM*,.,.,.,.,.
C=CCOC(=O)C1=C(C)N=c2s/c(=C3\C(=O)N(CC(=O)O)c4ccccc43)c(=O)n2C1c1ccc(OC)cc1 (centres undefined),?,35µM*,-13%,6%,-15%,-11%
Cc1ccc2nc(N(CCCN(C)C)C(=O)c3sc4ccccc4c3Cl)sc2c1,?,50µM*,-9%,2%,?,-7%
Cc1cc2oc(=O)cc(CN3CCCCCC3)c2cc1C(C)C,18µM*,.,.,.,.,.
Cc1ccc2[nH]c(=O)c(CN(CCc3ccccc3)C(c3nnnn3Cc3ccco3)C(C)C)cc2c1 (centres undefined),11µM*,-9%,-1%,-15%,-6%,-3%
CCN1/C(=C/c2ccc3cc(C)ccc3[n+]2CC)Sc2ccccc21,45µM*,23%,-11%,4%,?,-1%
N#CC(C#N)=Cc1ccc(-c2ccc(S(=O)(=O)N=C(N)N)cc2)o1,25µM*,?,-1%,-12%,-10%,7%
COc1ccc(-c2cn3c(n2)CO[C@@H](CNCc2ccc(Cl)cc2)C3)cc1,8.9µM*,.,.,.,.,.
C=C(c1cccc2ccccc12)P(=O)(O)O,13µM*,7%,-6%,2%,7%,4%[57.1 µM]
Cc1ccc(-c2ccc(=O)n(CC(=O)NCc3ccco3)n2)cc1,-10%,6%,-7%,5%,8.9µM*,7%
CN1CC2(CCN(C(=O)c3cccc(C#N)c3)CC2)CC1C(=O)N1CCOCC1 (centres undefined),55%,.,.,.,.,.
Cc1ccc(N2NC3(CCN(C(N)=O)CC3)NC2=O)cc1,?,2%[57.1 µM],-1%,1%,-11%,-3%[57.1 µM]
CC(C)(C)c1ccc(C2C(C(=O)c3ccco3)=C(O)C(=O)N2CC2CCCO2)cc1 (centres undefined),22µM*,11%,-5%,10%,-2%,-1%
COc1ccc(C(=O)Oc2cc(C)cc(OC(=O)c3ccc(OC)cc3)c2)cc1,0%,.,.,.,.,.
